# Assay outcomes as filed in PubChem BioAssay.
# L3MBTL1 block: blocks human L3MBTL1. AlphaScreen L3MBTL1–H3K9me1 peptide binding. 230,000 compounds, 0.66% hits. AID 485360. Q9Y468. Potency, µM (series often up to 57.1 µM), actives largely listed as inhibitors; note: nearly all actives have a fitted effect of over 60% in size
#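 Displacement of a biotinylated histone H3(1-15) peptide monomethylated at Lys9 (75 nM) from L3MBTL1 (50 nM) was measured by AlphaScreen after a 30 min room-temperature compound incubation; cefsulodin titration served as intraplate control.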
# JMJD2A Tudor: blocks the human JMJD2A Tudor domain; O75164; AlphaScreen JMJD2A-Tudor / H3K4me3 peptide binding; Potency, µM (series often up to 114 µM), hits mostly inhibitors; 390,000 compounds, 4.4% hits; note: nearly all actives have a fitted effect of over 50% in size
# Sfp PPTase inh: blocks B. subtilis Sfp PPTase activity; Q9F4F7; Biochemical Sfp PPTase activity, qHTS; Potency, µM, hits mostly inhibitors; 310,000 compounds, 3.5% hits; AID 1490;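 note: the enzyme is Sfp with the accession as filed and its product quenches rhodamine fluorescence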
#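 Sfp 15 nM + cpd, 15 min RT; start w/ rhodamine-CoA 5 uM, BHQ-2-YbbR 12.5 uM (final); 50 mM Hepes pH 7.6, 10 mM MgCl2, 0.01% NP-40, 0.01% BSA; read 525/598 nm at 0 and 30 min.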
# BAZ2B block: inhibitors of human BAZ2B bromodomain. AlphaScreen BAZ2B-H3K14Ac peptide displacement. Potency, µM (doses to about 114 µM), hits mostly inhibitors. 360,000 compounds, 4.4% hits. AID 504333; note: nearly all actives have a fitted effect of over 60% in size
#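 Inhibition is scored as reduced AlphaScreen emission. The BAZ2B/b-H3(5-23)K14Ac complex (50 nM each) in PBS pH 7.4, 0.01% Tween-20 meets compound (up to 110 uM) for 30 min at RT before bead addition.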
# HP1b binding inh: HP1-beta chromodomain-methylated histone interaction inhibition; AlphaScreen HP1-beta / biotin-H3K9me3 peptide binding; Potency, µM (doses to about 114 µM), hits mostly inhibitors; AID 540317; 390,000 compounds, 0.56% hits; note: nearly all actives have a fitted effect of over 70% in size
#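 Compound inhibition of the preformed complex between 50 nM HP1-beta and 50 nM biotinylated H3K9me3 peptide was read by AlphaScreen. Buffer was PBS pH 7.4 with 0.01% Tween-20. Incubations ran 30 min at room temperature, with 10 ug/mL donor/acceptor beads.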
# G9a inh: G9a (human) methyltransferase inhibition | G9a H3K9 monomethylation, AlphaScreen, 2 h | 350,000 compounds, 8.8% hits | Potency, µM (doses to about 102 µM), usual class: inhibitors | Q96KQ7; note: nearly all actives have a fitted effect of over 75% in size
#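 AlphaScreen read-out: biotin-H3K9 peptide (500 nM) methylation by 20 nM enzyme with 20 uM SAM, 2 h at room temperature after 15 min compound preincubation; anti-monomethyl H3K9 antibody plus donor/acceptor beads, 10 min dark.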
# Hits are given with their value; . = inactive; ? = inconclusive; / = no result shown; [ ] = remark or other dose. Compounds with a hit are over-represented: about 12% of the library has one in this group of screens. Calls come from the whole dose curve; as a rule, active = well fitted curve in the direction sought with a large enough effect; inconclusive = small, poorly fitted or top-dose-only effect, or another doubt; inactive = no such curve, though single readings can be large; an effect the other way counts as inactive or inconclusive.
SMILES,L3MBTL1 block,JMJD2A Tudor,Sfp PPTase inh,BAZ2B block,HP1b binding inh,G9a inh
CC(=O)Oc1ccc(/C=C2/C(=O)N(c3ccccc3)N=C2C)cc1,/,?,.,?,.,?
COc1cc(/C=C/C(=O)Nc2nnc(CC(C)C)s2)cc(OC)c1OC,.,.,.,.,.,.
CS(=O)(=O)N1CCCC(C(=O)NCCCN2CCc3ccccc3C2)C1 (stereo not given),.,79.4µM,.,.,.,11.2µM
CCOC(=O)c1ccc(S(=O)(=O)N2CCN(C(C)=O)CC2)cc1,.,.,.,.,.,.
Nc1ncnc2c1c(-c1ccc(Oc3ccccc3)cc1)cn2C1CCCC1,?,45µM,?,40µM,?,14µM
CCCn1c(=O)c2sccc2n2c(CCCC(=O)Nc3ccc(Oc4ccc(Cl)cc4)cc3)nnc12,/,.,/,.,.,.
O=C(N/N=C/c1ccc2c(c1)OCO2)c1ccc(Br)o1,.,?,.,79µM,.,?
Cc1ccc(CNC(=O)CSc2c3c(nc4ccc(Cl)cc24)CCCC3)o1,/,.,35.5µM,.,.,.
COc1ccccc1-c1nnc2sc(-c3ccc(N(C)C)cc3)nn12,.,.,.,.,.,.
COc1cc(CN2CCN(C(=O)c3ccc(-c4ccccc4)cc3)CC2)cc(OC)c1OC,.,7.9µM,.,.,?,/
N#Cc1ccc(NC(=O)CSc2cn[nH]n2)cc1,/,.,.,.,.,?
CN(CC1COc2ccccc2O1)C(=O)c1cccc(S(=O)(=O)N2CCCC2)c1 (stereo not given),.,.,/,.,.,1µM
O=C1C2CC(O)CN2C(=S)N1Cc1ccccc1 (stereo not given),.,.,50µM,.,?,.[12.7 µM]
COc1cc(C(=O)O)ccc1OCc1ccncc1,.,.,.,.,.,45µM
CCSc1nnc(NC(=O)c2nc(S(=O)(=O)Cc3ccc(F)cc3)ncc2Cl)s1,/,2.8µM,.,?,.,/
C(=N\Nc1nn[nH]n1)/c1ccccc1,/,89.1µM,44.7µM,?,.,35.5µM
CCOCCCNCc1ccc(OCc2ccccc2Cl)cc1,.,.,.,.,.,.
Cc1nc2ccc(NC(=O)N3CCOCC3)cc2nc1C,.,.,.,.,.,.
Cc1nc(N/C(N)=N/S(=O)(=O)c2ccc([N+](=O)[O-])cc2)nc2ccccc12,.,.,.,.,.,.
COC(=O)c1ccc(N2C(=O)CC(N3CCN(c4ccccc4)CC3)C2=O)cc1 (stereo not given),/,.,/,/,.,/
CC1(C)CC(=O)C2=C(C1)NC(Nc1nc3ccccc3o1)=NC2c1cccc(F)c1 (stereo not given),/,.,/,/,.,/
CC(C)(C)NC(=O)NC(=O)CN1CCN(C(c2ccccc2)c2ccccc2)CC1,/,.,.,.,.,.
CN(CCC1CCOCC1)C(=O)CC1C(=O)NCCN1Cc1ccccc1F (stereo not given),/,.,.,.,.,8.9µM
O=C1CCCN1CCCNC(=S)Nc1ccccc1,.,.,.,.,.,/
CS(=O)(=O)c1ccc(Cl)c(NC(=O)COC(=O)Cc2c[nH]c3ccccc23)c1,.,.,/,.,.,.
SMILES,L3MBTL1 block,JMJD2A Tudor,Sfp PPTase inh,BAZ2B block,HP1b binding inh,G9a inh
CC1=N/C(=C\c2ccccc2Cl)C(=O)O1,/,.,/,/,.,/
COc1ccc(NS(=O)(=O)c2ccc(NC(=S)NC(=O)c3ccc(Br)cc3)cc2)nn1,.,?,.,?,.,18µM
NNC(=S)NC1CCS(=O)(=O)C1 (stereo not given),/,?,8.9µM,.,?,/
CCc1nnc(NC(=O)CN2CCN(CC)CC2)s1,.,.,.,.,.,79µM
CCCCCNC(=O)c1ccc2c(=O)n(CCCN3CCCC3=O)c(=S)[nH]c2c1,/,.,.,.,.,6.31µM
O=C(c1ccc(N2CCOCC2)c([N+](=O)[O-])c1)N1CCN(c2ccccc2)CC1,/,.,/,/,.,/
COc1ccc(OC)c(C2C(C(=O)c3ccc(C)o3)=C(O)C(=O)N2c2cc(C)on2)c1 (stereo not given),/,?,?,.,.,50µM
CN(CC(=O)Nc1ccc(F)c(F)c1F)C(=O)CN1C(=O)C2CCCCC2C1=O (stereo not given),/,.,.,.,.,.
CCOc1ccccc1OCCCCn1c(-c2ccc(Cl)cc2)nc2ccccc2c1=O,/,.,/,.,.,.
